Experiment [1] can be described thus: CCTE_Harrill_HTTr_Apoptosis_MCF7: CCTE's 6-hour Apoptosis Assessment for the High-Throughput Transcriptomics (HTTr) Platform, in MCF-7 cells cultured in DMEM + 10% fetal bovine serum, Harrill Lab (AID 2284011). In a few lines: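 Cells are dosed with test chemicals at eight concentrations and imaged 6 hours later for caspase-3/7 activity using a green fluorogenic detection reagent. Activity is fitted in both directions against DMSO controls.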

The nature of experiment [2]: CCTE_Harrill_HTTr_CellCount_MCF7: CCTE's Cell Proliferation Assessment for the High-Throughput Transcriptomics (HTTr) Platform, Harrill Lab (AID 2284012; active means hit-call score of the fitted dose curve at least 0.9, where 1 is the maximum;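 further: cells exposed to compound for six hours; intended direction is loss of nuclei count meaning fewer cells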). In a few lines: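 Chemicals in eight-point dilution series are added to MCF-7 cells for six hours, nuclei are stained with Hoechst and imaged, and per-well nuclei counts are fitted in both directions relative to DMSO controls.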

Experiment [3] in a line: CCTE_Shafer_MEA_dev_firing_rate_mean: CCTE's Neural Network Formation Assay for Mean Firing Rate, Shafer Lab (AID 2284031).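 Further: AUC of well mean spike rate recorded on DIV 5 7 9 and 12.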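 On AC50: curve fitted for loss of firing so AC50 reflects decreased mean firing rate.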 In a few lines:
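Rat primary cortical neurons were seeded on multielectrode arrays and treated from plating through day 12, with redosing at each feed. Spontaneous spiking was recorded four times; mean firing rate AUC was fitted downward against DMSO.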

Experiment [4] in a line: CCTE_Shafer_MEA_acute_burst_number: CCTE's Neural Acute Assay for Single-Electrode Bursts, Shafer Lab (AID 2284013). In a few lines: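 Spontaneous network activity of primary rat cortical neurons was recorded extracellularly on microelectrode arrays at 37 C, with 40-min periods before and during exposure to 0.03-40 uM compound on DIV 13 or 15.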
Experiment [5] can be described thus: CCTE_Shafer_MEA_acute_burst_duration_mean: CCTE's Neural Acute Assay for Mean Burst Duration, Shafer Lab (AID 2284014).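 Further: hits are decreases in mean burst duration relative to DMSO controls.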 In a few lines:
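Read-out is the per-well percent change in mean burst duration (first to last spike within a single-electrode burst) between 40-min recordings before and after compound. Cultures were primary rat cortical neurons on MEAs, dosed at 0.03-40 uM on DIV 13 or 15.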

A short description of experiment [6]: CCTE_Shafer_MEA_acute_per_burst_spike_number_mean: CCTE's Neural Acute Assay for Average Number of Spikes Per Burst, Shafer Lab (AID 2284015).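 Further: hits are decreases in mean spikes per burst versus baseline.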 A digest of the protocol: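 We recorded spontaneous network firing of rat cortical neurons for 40 min before and 40 min during exposure to compound at 0.03-40 uM, at 37 C. Spikes were detected adaptively at 8x rms noise, and the change in average spikes per burst was fitted against DMSO.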

Experiment [7] in a line: CCTE_Shafer_MEA_acute_interburst_interval_mean: CCTE's Neural Acute Assay for Mean Interburst Interval, Shafer Lab (AID 2284016).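 Further: percent change of mean interburst interval versus each well's own pre-dose baseline; curves fitted for decrease in interburst interval relative to DMSO.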 A digest of the protocol:
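MEA recording of spontaneous network bursting in primary rat cortical cultures; mean interburst interval was compared before and after a 40-min compound exposure (0.03-40 uM) and expressed as percent change, relative to DMSO.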

A short description of experiment [8]: CCTE_Shafer_MEA_acute_burst_percentage_mean: CCTE's Neural Acute Assay for Percentage of Spikes in a Burst, Shafer Lab (AID 2284017).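 Further: curve fitted for loss of signal so potency reflects decreased burst percentage.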 A digest of the protocol:
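Compounds were tested at 0.03-40 uM on primary rat cortical neuron networks grown over microelectrodes, with at least three wells per compound. Spontaneous firing was recorded for 40 min before and 40 min after dosing, and the change in burst percentage was computed per well.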

The nature of experiment [9]: CCTE_Shafer_MEA_acute_burst_percentage_std: CCTE's Neural Acute Assay for Standard Deviation of Burst Percentage, Shafer Lab (AID 2284018).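 Further: fitted in the negative direction so actives lower burst percentage SD.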 A digest of the protocol:
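Value is percent change from baseline in the across-electrode SD of spikes-in-bursts percentage, wells with >/= 10 active electrodes. Acute 40-min exposure to 0.03-40 uM on DIV 13 or 15 rat cortical cultures, recorded at 37 C after 40-min baseline.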

The nature of experiment [10]: CCTE_Shafer_MEA_acute_per_network_burst_spike_number_mean: CCTE's Neural Acute Assay for Average Number of Spikes in a Network Burst, Shafer Lab (AID 2284019). A digest of the protocol: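 Read-out is mean spike count per network burst, taken as percent change between a 40-min pre-exposure and a 40-min post-exposure recording per well. Rat primary cortical neurons on MEAs at 37 C, DIV 13 or 15; compounds at 0.03-40 uM.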

A short description of experiment [11]: CCTE_Shafer_MEA_acute_per_network_burst_spike_number_std: CCTE's Neural Acute Assay for Standard Deviation of Number of Spikes in a Network Burst, Shafer Lab (AID 2284020).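 Further: fitted for decrease in spike-number SD versus DMSO so actives lower it.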 A digest of the protocol:
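Spontaneous network activity of primary rat cortical neurons is recorded extracellularly before and after a 40-min compound exposure (0.03-40 uM) at 37 C. The endpoint is the well's percent change in burst spike-number SD.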

Experiment [12] can be described thus: CCTE_Shafer_MEA_acute_per_network_burst_electrodes_number_mean: CCTE's Neural Acute Assay for Mean Number of Electrodes in a Network Burst, Shafer Lab (AID 2284021).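 Further: curves fitted for decreases only so hits reduce electrodes per burst.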 A digest of the protocol:
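Cultures of rat cortex neurons were exposed on DIV 13 or 15 to compounds at 0.03-40 uM in at least three wells each. Activity over 40 min before and 40 min after exposure at 37 C gave the percent change in electrodes per network burst.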

Experiment [13] is described as follows: CCTE_Shafer_MEA_acute_network_burst_percentage: CCTE's Neural Acute Assay for Percentage of Network Bursts, Shafer Lab (AID 2284022).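 Further: curves fitted for loss so actives lower network burst percentage.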 A digest of the protocol: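 Cortical neurons from rat were grown over microelectrode arrays and used on day 13 or 15 in vitro. Wells with at least 10 active electrodes received test chemical at 0.03-40 uM. Activity during 40 min of exposure was compared with the preceding 40-min baseline.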

Experiment [14] can be described thus: CCTE_Shafer_MEA_acute_cross_correlation_area: CCTE's Neural Acute Assay for Area of Cross Correlation, Shafer Lab (AID 2284024).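 Further: area under pooled inter-electrode spike cross-correlation near zero lag as percent change from own baseline; curves fitted for loss of cross-correlation area so actives lower synchrony.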 A digest of the protocol:
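Acute exposure of mature rat cortical networks (day 13 or 15 post-plating) to 0.03-40 uM compound. Spontaneous spiking on MEA, 40 min pre- and post-dose at 37 C.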

Experiment [15] is described as follows: CCTE_Shafer_MEA_acute_cross_correlation_HWHM: CCTE's Neural Acute Assay for Cross Correlation at Half Width at Half Maximum, Shafer Lab (AID 2284026).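 Further: percent change per well from pre-dose baseline in spike cross-correlogram half width; hits are a decrease in cross-correlogram half width relative to DMSO.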 In a few lines:
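Primary cortex (rat), MEA, DIV 13/15; compound 0.03-40 uM; 40 min pre + 40 min post at 37 C; spike threshold 8x rms; wells need ≥10 active electrodes; endpoint = % change in cross-correlogram HWHM vs baseline, DMSO negative control.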

Experiment [16] in a line: CCTE_Shafer_MEA_acute_synchrony_index: CCTE's Neural Acute Assay for Synchrony, Shafer Lab (AID 2284027).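 Further: fitted for loss of signal so actives lower synchrony relative to DMSO.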 A digest of the protocol: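 Readout is percent change in the unitless network synchrony index (0 low, 1 high) between a 40-min baseline and a 40-min recording in compound. Cultures were primary rat cortical neurons on MEAs, treated at 0.03-40 uM on DIV 13 or 15.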

The target in experiment [17] is Estrogen receptor (Homo sapiens) (UniProt P03372). The experiment in a line: CCTE_Deisenroth_AIME_96WELL_LUC_Active: CCTE's 96-well Estrogen Receptor Transactivation Assay with AIME metabolic competence (ERTA luciferase; metabolism positive), Deisenroth Lab (AID 2284023; active means hit-call score of the fitted dose curve at least 0.9, where 1 is the maximum). In a few lines:
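Chemicals pre-incubated 2 h with alginate-immobilized phenobarbital/beta-naphthoflavone-induced male Sprague Dawley rat liver S9, then medium transferred to VM7Luc4E2 cells for 24 h luciferase read-out. 10-point series 0.002 - 200 uM; fitted relative to 17beta-estradiol.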

Experiment [18] has the same target. The experiment is described as follows: CCTE_Deisenroth_AIME_96WELL_LUC_Inactive: CCTE's 96-well Estrogen Receptor Transactivation Assay without AIME metabolic competence (ERTA luciferase; metabolism negative), Deisenroth Lab (AID 2284025; active means hit-call score of the fitted dose curve at least 0.9, where 1 is the maximum). In a few lines:
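VM7Luc4E2 breast cells, luciferase read 24 h after dosing with medium pre-incubated 2 h on alginate-water lids (metabolism negative). 10-point series 0.002–200 uM, single technical replicate, n≥4; fit relative to 17beta-estradiol.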

Experiment [19] is described as follows: CCTE_Deisenroth_AIME_96WELL_CTox_Active: Cytotoxicity Assessment (CTOX) in CCTE's 96-well Estrogen Receptor Transactivation Assay with AIME metabolic competence (metabolism positive), Deisenroth Lab (AID 2284028; active means hit-call score of the fitted dose curve at least 0.9, where 1 is the maximum). A digest of the protocol:
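Chemicals (0.002–200 uM) were first incubated 2 h with alginate-immobilized phenobarbital/beta-naphthoflavone-induced male rat liver S9; conditioned medium then went onto VM7Luc4E2 cells for 24 h, with viability read by protease-substrate fluorescence, fitted bidirectionally.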

Experiment [20] is described as follows: CCTE_Deisenroth_AIME_96WELL_CTox_Inactive: Cytotoxicity Assessment (CTOX) in CCTE's 96-well Estrogen Receptor Transactivation Assay without AIME metabolic competence (metabolism negative), Deisenroth Lab (AID 2284029; active means hit-call score of the fitted dose curve at least 0.9, where 1 is the maximum). In a few lines:
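Chemicals (0.002 - 200 uM, 10 points) incubated 2 h with alginate-water microspheres (no S9), then medium moved onto VM7Luc4E2 cells for 24 h. Viability by protease-substrate cleavage to fluorescent probe; bidirectional fitting.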

Records with an inconclusive call do not appear. Activity calls are given as the source filed them. How the source made its calls, unless noted: active means hit-call score of the fitted dose curve at least 0.9, where 1 is the maximum; inactive means score below 0.9.

Estrogen receptor (Homo sapiens), sequence (P03372 whole entry, looked up): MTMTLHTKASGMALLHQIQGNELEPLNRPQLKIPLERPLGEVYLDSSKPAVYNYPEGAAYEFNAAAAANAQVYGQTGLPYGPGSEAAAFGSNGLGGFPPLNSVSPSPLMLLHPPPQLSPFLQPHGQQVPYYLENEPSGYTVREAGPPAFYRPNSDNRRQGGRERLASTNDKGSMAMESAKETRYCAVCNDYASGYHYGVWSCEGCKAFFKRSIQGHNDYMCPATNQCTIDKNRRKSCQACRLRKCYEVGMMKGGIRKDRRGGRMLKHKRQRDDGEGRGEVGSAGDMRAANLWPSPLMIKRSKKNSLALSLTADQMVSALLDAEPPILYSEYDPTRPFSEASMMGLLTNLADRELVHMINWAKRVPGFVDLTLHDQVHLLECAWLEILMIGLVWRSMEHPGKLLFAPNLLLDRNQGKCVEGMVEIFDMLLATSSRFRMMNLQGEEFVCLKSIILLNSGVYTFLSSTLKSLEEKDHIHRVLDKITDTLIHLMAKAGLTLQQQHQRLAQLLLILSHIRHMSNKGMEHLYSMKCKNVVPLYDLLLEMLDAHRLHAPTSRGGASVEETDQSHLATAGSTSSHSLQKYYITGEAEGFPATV

On to `Cc1cccc(C)n1`, for which the outcome in experiment [1] and in [2] was inactive.
With `CCC(Cc1c(I)cc(I)c(N)c1I)C(=O)O` (stereo not given), the outcome in experiment [1] was inactive.
With `NC(=O)C(F)(F)C(F)(F)C(F)(F)C(F)F`, the compound was called inactive in experiment [3].
On the same count and under the same terms, as for `CO[Si](C)(CCC(F)(F)C(F)(F)C(F)(F)C(F)(F)C(F)(F)C(F)(F)F)OC`, the entry is “inactive”; as for `C=CC(=O)OCCC(F)(F)C(F)(F)C(F)(F)C(F)(F)F`, “inactive”; as for `OCC(O)CC(F)(F)C(F)(F)C(F)(F)C(F)(F)F` (stereo not given), “inactive”.
Regarding `NC(=O)C(F)(F)C(F)(F)C(F)(F)C(F)(F)C(N)=O`, the call in experiment [3] was inactive.
The same measure, in the same setting: then `OCCCCC(F)(F)C(F)(F)C(F)(F)C(F)(F)F`, with “inactive”; and `OCC(F)(F)C(F)(F)C(F)(F)C(F)(F)C(F)(F)C(F)(F)CO`, with “inactive”; and `O=S(=O)(O)CCC(F)(F)C(F)(F)C(F)(F)C(F)(F)F`, with “inactive”.
With `CCN=C1C=CC(=C(c2ccc(N(CC)CC)cc2)c2ccc(N(CC)CC)cc2)c2ccccc21`, the outcome in [1], in [5], in experiment [9] and in experiment [10] was inactive. Further, the AC50 is 92200 nM (active) in [2]; 545 nM (active) in [4]; 518 nM (active) in experiment [6]; 361 nM (active) in experiment [7]; 549 nM (active) in experiment [8]; 718 nM (active) in [11]. For the same compound, the concentration at half-maximal activity (AC50) was 498 nM (active) in [12]; 762 nM (active) in experiment [13]; 302 nM (active) in [14]; 883 nM (active) in experiment [15]; 541 nM (active) in experiment [16].
In the case of `CCN(CCO)S(=O)(=O)C(F)(F)C(F)(F)C(F)(F)C(F)(F)C(F)(F)C(F)(F)C(F)(F)C(F)(F)F`, the call in experiment [3] was inactive.
Still for that read-out and setting: then `CNS(=O)(=O)C(F)(F)C(F)(F)C(F)(F)C(F)(F)C(F)(F)C(F)(F)C(F)(F)C(F)(F)F`, with “inactive”.
Same read-out and setting: as for `OCC(F)(F)C(F)(F)C(F)(F)C(F)(F)C(F)(F)C(F)(F)C(F)(F)C(F)(F)CO`, the entry is “inactive”.
On to `CCCCC(CC)COC(=O)c1ccc(N(C)C)cc1` (stereo not given), for which the result in [1], in [17], in experiment [19] and in [20] was inactive. Besides, the AC50 in [18] is 16200 nM (active).
For the compound `FC(F)(F)C(F)(F)C(F)(F)C(F)(F)C(F)(F)C(F)(F)C(F)(F)CCI`, the call in experiment [3] was inactive.
On the same count and under the same terms, as for `NC(=O)C(F)(F)C(F)(F)C(F)(F)F`, the entry is “inactive”.
On to `C=CC(=O)OCC(F)(F)C(F)(F)C(F)(F)COC(=O)C=C`, for which the concentration at half-maximal activity (AC50) in experiment [3] was 4710 nM (active).
As to `OC(O)C(F)(F)C(F)(F)F`, the call in experiment [3] was inactive.
Take `O=S(=O)(O)CCC(F)(F)C(F)(F)C(F)(F)C(F)(F)C(F)(F)C(F)(F)C(F)(F)C(F)(F)F`: in [3], the compound was classed as inactive.
On the same count and under the same terms, as for `O=C(O)C(F)(F)C(F)(F)C(F)(F)OC(F)(F)F`, the entry is “inactive”.
Consider `CCCCCCCC/C=C\CCCCCCCC(=O)N(C)CC(=O)O`, for which the outcome in [1] and in [2] was inactive.
As to `Cc1ccc(O)c(-n2nc3ccccc3n2)c1`, the outcome in experiment [1], in experiment [2], in experiment [19] and in experiment [20] was inactive. Besides, the figures for the half-maximal activity concentration (AC50) in experiment [17] and in [18] were 21700 nM (active) and 10200 nM (active), respectively.
In the case of `OCC(F)(F)C(F)(F)C(F)(F)CO`, the compound was classed as inactive in experiment [3].
Turning to `NC(O)(C(F)(F)F)C(F)(F)F`, the compound was classed as inactive in experiment [3].

A word on the AC50: it is the midpoint of the concentration-response curve, whichever way the signal moves.

Source of the values: PubChem BioAssay (EPA / NIEHS).
